# Rows were chosen to be rich in hits. Some 5.5% of all compounds tested hit in one or more screens of this group.
# RORgamma inh – qHTS for inhibitors of ROR gamma transcriptional activity; Nuclear receptor ROR-gamma (Mus musculus), P51450; Drosophila S2 Gal4-RORgamma UAS-luciferase reporter, 20 h; Potency, µM (titrated, usually from 53.6 µM), inactives show top-dose activity change, negative = inhibition, most hits filed as inhibitors; hit rate 5.4% among 310,000; AID 2551, 2010; also: % is scaled to controls: 0 for no effect and ±100 for the full control effect; nearly all actives have a fitted effect of over 60% in size
# Target sequence (P51450 whole entry, looked up, the tested form may be a part): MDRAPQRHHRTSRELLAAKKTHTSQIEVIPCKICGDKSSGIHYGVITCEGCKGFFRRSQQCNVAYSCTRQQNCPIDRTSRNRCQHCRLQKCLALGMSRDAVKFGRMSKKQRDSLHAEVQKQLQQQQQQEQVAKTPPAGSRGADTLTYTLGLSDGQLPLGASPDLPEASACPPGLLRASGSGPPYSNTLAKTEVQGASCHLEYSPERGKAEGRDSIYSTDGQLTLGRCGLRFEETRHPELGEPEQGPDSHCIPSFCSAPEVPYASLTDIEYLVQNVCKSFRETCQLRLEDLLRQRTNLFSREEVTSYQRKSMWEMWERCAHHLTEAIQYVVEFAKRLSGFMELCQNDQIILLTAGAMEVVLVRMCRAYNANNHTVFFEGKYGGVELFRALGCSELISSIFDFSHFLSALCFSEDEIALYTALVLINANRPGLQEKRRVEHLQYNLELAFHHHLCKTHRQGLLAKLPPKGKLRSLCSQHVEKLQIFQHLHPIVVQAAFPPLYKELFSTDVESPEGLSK
#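 A Gal4/UAS one-hybrid system in insect cells: metallothionein-promoter Gal4–ROR gamma fusion plus Photinus luciferase reporter. Copper sulfate 700 uM final, 20 hr ambient incubation, luminescent detection after 10 min with reagent.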
# uPA surface inh – qHTS for Inhibitors of Cell Surface uPA Generation | cell surface uPA generation assay, qHTS | Potency, µM (doses to about 38.3 µM), inactives show at the highest dose activity change, negative = inhibition, hits mostly inhibitors | hit rate 0.31% among 330,000; active = well fitted inhibition curve with a large enough effect; inconclusive = small, poorly fitted or top-dose-only effect; inactive = no such curve, though single readings can be large or run the other way; tested in mouse RAW 264.7 cells; also: % is scaled to controls: 0 for no effect and ±100 for the full control effect; nearly all actives have a fitted effect of over 55% in size
# a7 integrin act – qHTS for Activators of Integrin-Mediated Alleviation for Muscular Dystrophy. alpha7betagal myoblasts, beta-gal FDG fluorescence, 48 h. AID 624291, 2012. hit rate 0.064% among 350,000. Potency, µM (doses to about 38.3 µM), for inactives: top-dose activation, usual class: activators;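 also: 100% = response of the positive control SU9516; nearly all actives have a fitted effect of over 60% in size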
#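 alpha7betagal+/- myoblasts (passage 13, 250/well) treated 48 h at 37C with compounds at 1:260 dilution of DMSO stock. Lysed, then beta-galactosidase activity read as FDG fluorescence (ex 480/em 540) after 30 min, with pre-read for autofluorescence.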
# Mito fusion act – qHTS Assay for Small Molecule Inhibitors of Mitochondrial Division or Activators of Mitochondrial Fusion. Potency, µM (titrated, usually from 46.1 µM), for inactives: top-dose growth rescue (activation), hits mostly activators. S. cerevisiae fusion-defective mutant growth rescue, CellTiterGlo 48 h. hit rate 0.23% among 320,000; also: % of control where 0% means no effect; nearly all actives have a fitted effect of over 45% in size
#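 Growth-rescue viability read-out: after 48 h at the non-permissive 37C in glycerol/ethanol YPEG, yeast mitochondrial fusion mutants are measured by CellTiterGlo luminescence; compounds (23 nl pinned per well) restoring growth score as division inhibitors or fusion activators.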
# Chronic BCR inh – qHTS Assay to Find Inhibitors of Chronic Active B-Cell Receptor Signaling; ABC-DLBCL IkBa-CBG/CBR reporter, luminescence ratio, 4 h; Potency, µM (titrated, usually from 46.1 µM), inactives show top-dose activity change, negative = inhibition, most hits filed as inhibitors; hit rate 0.05% among 340,000; AID 493014, 2011; active = well fitted inhibition curve with a large enough effect in the signal ratio, with a control signal flat, not every such curve was filed as active; inconclusive = small, poorly fitted or top-dose-only effect, or effect the other way, or a change in a side signal; the % refers to the signal ratio;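 also: plate controls were basal doxycycline-induced cells for no effect and cells given 10 µM MG132 for full effect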
#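 TMD8 human ABC-DLBCL cells with doxycycline-inducible IκBα–green luciferase fusion and unfused red luciferase, in 0.5% FBS medium; compounds up to 46 uM, 4 h at 37C. Green/red luminescence ratio, filter-overlap corrected, fitted to concentration-response curves.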
# VP16 counter – VP16 counterscreen qHTS for inhibitors of ROR gamma transcriptional activity. Drosophila S2 Gal4-VP16 UAS-luciferase, luminescence, 20 h. hit rate 3.5% among 310,000. Potency, µM (series often up to 53.6 µM), inactives show at the highest dose activity, negative = inhibition, usual class: inhibitors;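 also: Gal4-VP16 expression switched on by copper sulfate through the metallothionein promoter; % is scaled to controls: 0 for no effect and ±100 for the full control effect; nearly all actives have a fitted effect of over 50% in size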
# An asterisk follows results filed as active; ? = inconclusive; nt = not tested or not shown; [ ] = remark or other dose. Unless noted, calls follow the shape of the dose curve; as a rule, active = well fitted curve in the direction sought with a large enough effect; inconclusive = small, poorly fitted or top-dose-only effect, or another doubt; inactive = no such curve, though single readings can be large; an effect the other way counts as inactive or inconclusive. Potency is read from the fitted curve at half-maximal effect.
SMILES,RORgamma inh,uPA surface inh,a7 integrin act,Mito fusion act,Chronic BCR inh,VP16 counter
O=S(=O)(Cc1cc(NCc2ccccc2)nc(-c2ccccn2)n1)c1ccccc1,4.5µM*,-4%,-7%,-1%,12%,?
O=C(Nc1ccc(Cl)cc1N1CCOCC1)C1CCCCC1,-4%,-4%,7.1µM*,-4%,1%,4%
CCOC(=O)C1CCN(C(=O)c2ccc3c(=O)n4nc(Nc5ccccc5)sc4nc3c2)CC1,nt,nt,20%,nt,?,nt
CC1=NN(c2nc(-c3ccccc3)cs2)C(=O)C1N=Nc1ccccc1 (stereo not given),7.1µM*,-3%,10%,2%,4%,-2%
COC(=O)[C@@H](NC(=O)O[C@@H]1C(=O)c2cc(OC)ccc2O[C@H]1c1cccc(OC)c1)C(C)C,23%,nt,nt,nt,nt,-13%
COc1cc([N+](=O)[O-])cc(/C=N/NC(=O)Cn2nc(C)cc2C)c1O,?,?,-14%,-1%,6%,?
CC(C)CCOCC(O)CCC(=O)NNC(=S)Nc1ccccc1 (stereo not given),11µM*,12%,-11%,-8%,11%,?
CCOc1ccc(-n2c(CCc3ccccc3)n[nH]c2=S)cc1,?,-3%,-1%,3%,?,?
CCC(C)COC(=O)C(C#N)c1nc2ccccc2nc1N1CCCCC1 (stereo not given),5µM*,1%,-46%,4%,-1%,3%
COc1cc2ccccc2cc1-c1nnc(COc2ccccc2)o1,0%,23%,-7%,10µM*,?,?
[O-]/C(=C(\C(=S)NCc1ccco1)[n+]1ccccc1)c1ccccc1Br,22µM*,4%,35%,1%,1%,10%
CCOC(=O)N1CCN(C(=O)CCNS(=O)(=O)c2ccc3c(c2)c(=O)n(C)c(=O)n3C)CC1,0%,3%,-7%,1%,3%,-12%
Cc1cc(C)c2nc(NNC(=O)c3ccc(S(=O)(=O)N4CCCC(C)C4)cc3)sc2c1 (stereo not given),0.79µM*,5.6µM*,-50%,-6%,1%,5µM*
CC1CCN(c2nc3ccc(C(=O)NCCCN4CCCCC4)cc3s2)CC1,1%,?,0%,2%,?,4%
CCOC(=O)C1CCCN(C(=S)Nc2ccc(C)cc2C)C1 (stereo not given),11µM*,1%,13%,1%,-12%,?
Cc1ccc(C)c(-c2nnc(NC(=O)COc3ccccc3)o2)c1,nt,-3%,5%,?,6%,nt
NC(=S)Nc1cc2ccccc2c2ccccc12,11µM*,-7%,-18%,-6%,3%,?
COc1ccc(OC)c(-n2c(=S)[nH]c3cc(C(=O)N4CCN(c5ccccc5)CC4)ccc3c2=O)c1,11µM*,3%,-16%,-8%,6%,-9%
COc1ccc(CNC(=S)Nc2cccc(OC)c2)cc1,18µM*,3%,-3%,-12%,4%,13µM*
CCOC(=O)Cn1nc(/C=C/c2ccccc2)ccc1=O,-86%,-5%,16%,1%,?,14µM*
COc1ccc(N(C)S(=O)(=O)c2cccc(C(=O)OCC(=O)N3CC(C)CC(C)C3)c2)cc1 (stereo not given),nt,1%,-5%,nt,-5%,nt
COc1ccc(CNC(=S)Nc2cc(C)cc(C)c2)cc1,4µM*,-3%,12%,-8%,5%,13µM*
CCn1c(C)cc(C=C2C(=O)c3ccccc3C2=O)c1C,11µM*,0%,9%,1%,?,-42%
Cc1cc(C(=O)N/N=C/c2cc(Br)ccc2OC(=O)c2ccccc2Cl)n[nH]1,14µM*,-9%,-46%,7%,2%,?
Cn1/c(=N/NC(=O)c2ccccc2Br)sc2ccccc21,-4%,-4%,32%,2%,?,?
SMILES,RORgamma inh,uPA surface inh,a7 integrin act,Mito fusion act,Chronic BCR inh,VP16 counter
Oc1ccc(/C=N/Nc2nc(N3CCCCCC3)nc(N3CCCCCC3)n2)c(O)c1,16µM*,-3%,-71%,3%,?,?
CSc1cccc(NC(=O)C2CC(=O)N(Cc3ccccc3)C2)c1 (stereo not given),8%,-1%,-11%,0%,2%,-2%
CC(C)(C)[C@@H](O)C(Cc1ccc(Cl)cc1)n1cncn1 (stereo not given in full),-4%,nt,nt,nt,nt,1%
CCOc1cc(CNc2ccc(O)cc2)ccc1OCc1ccc(Cl)cc1Cl,16µM*,1%,-54%,?,14%,?
Cc1cccc(C)c1NC(=O)CCCSc1nc2ccccc2s1,-9%,2%,-46%,-1%,1%,12%
COc1cc(/C=C/C(=O)O)ccc1O,2%,4%,23%,nt,nt,4%
CCCCCCOC(=O)CC1CC(C(C)=O)C1(C)C (stereo not given),nt,4%,-10%,nt,nt,nt
c1ccc(CN2CCN(C(c3ccccc3)c3ccccc3)CC2)cc1,-14%,3%,-50%,0%,12%,-1%
Cc1cccc(-n2c(C)cc(/C=N/NC(=O)c3ccc(CN4CCOCC4)cc3)c2C)c1,10µM*,-8%,-26%,-4%,-2%,-4%[0.365 µM]
O=S(=O)(c1ccc(F)cc1)N1CCN(C(=S)NC2CC2)CC1,nt,-1%,26%,-1%,0%,nt
c1cc2c3c(cccc3c1)C(N1CCCCCC1)=N2,7.9µM*,2%,-24%,3%,0%,?
Cc1ccc(CSc2nc3ccncc3[nH]2)cc1,7.9µM*,-99%,-12%,-1%,?,7.9µM*
COc1cccc(NC(=O)c2nc(S(C)(=O)=O)ncc2Cl)c1,4µM*,-17%,-59%,-34%,?,5µM*
O=C(COc1ccccc1)NCc1n[nH]c(=S)n1-c1ccccc1,-28%,3%,11%,-4%,-2%,10%
COc1ccccc1-c1nc(NCCN2CCOCC2)c2ccccc2n1,-30%,nt,nt,nt,nt,-14%
CN(C)c1nc(SCc2ccccc2Cl)nc2c1CCCC2,7.9µM*,7%,3%,-4%,0%,7%[0.365 µM]
OCCNc1ncnc2c1c(-c1ccccc1)c(-c1ccccc1)n2Cc1ccco1,-32%,4%,6%,6%,?,16%
COc1ccccc1NC(=S)NC(=O)/C=C/c1cccs1,4.5µM*,6%,1%,2%,?,11µM*
C/C(=N\NC1=NCCN1)c1ccc(Cl)cc1,2%,-4%,0%,6%,1%,-1%
CC1CCc2c(sc(NC(=O)/C=C/c3cccs3)c2C(=O)O)C1 (stereo not given),nt,10µM*,3%,-2%,?,nt
O=C(NC1CC(=O)N(c2ccc(Cl)cc2)C1)c1ccc(S(=O)(=O)N2CCCC2)cc1 (stereo not given),nt,nt,nt,nt,7%,nt

# Source: PubChem (National Center for Advancing Translational Sciences (NCATS))
